The text below walks through data of ChEMBL document CHEMBL3988442, “University of Dundee, Small-Polar-MMV Screening Library” (2021).

Holding throughout (parameters): scale not given: direction of the effect not stated beside the values
Assay [1] addresses Protein translocase subunit SecA (Escherichia coli (strain K12)) (UniProt P10408). Nature of the assay: Assay to Identify E. coli SecA ATPase Inhibitors. The class given is functional. To be noted: 30 µM.
The target in assay [2] is T1, Ubiquitin-activating enzyme e1, putative (Leishmania donovani (strain BPK282A1)) (UniProt E9BSI1).
T1 sequence (whole entry): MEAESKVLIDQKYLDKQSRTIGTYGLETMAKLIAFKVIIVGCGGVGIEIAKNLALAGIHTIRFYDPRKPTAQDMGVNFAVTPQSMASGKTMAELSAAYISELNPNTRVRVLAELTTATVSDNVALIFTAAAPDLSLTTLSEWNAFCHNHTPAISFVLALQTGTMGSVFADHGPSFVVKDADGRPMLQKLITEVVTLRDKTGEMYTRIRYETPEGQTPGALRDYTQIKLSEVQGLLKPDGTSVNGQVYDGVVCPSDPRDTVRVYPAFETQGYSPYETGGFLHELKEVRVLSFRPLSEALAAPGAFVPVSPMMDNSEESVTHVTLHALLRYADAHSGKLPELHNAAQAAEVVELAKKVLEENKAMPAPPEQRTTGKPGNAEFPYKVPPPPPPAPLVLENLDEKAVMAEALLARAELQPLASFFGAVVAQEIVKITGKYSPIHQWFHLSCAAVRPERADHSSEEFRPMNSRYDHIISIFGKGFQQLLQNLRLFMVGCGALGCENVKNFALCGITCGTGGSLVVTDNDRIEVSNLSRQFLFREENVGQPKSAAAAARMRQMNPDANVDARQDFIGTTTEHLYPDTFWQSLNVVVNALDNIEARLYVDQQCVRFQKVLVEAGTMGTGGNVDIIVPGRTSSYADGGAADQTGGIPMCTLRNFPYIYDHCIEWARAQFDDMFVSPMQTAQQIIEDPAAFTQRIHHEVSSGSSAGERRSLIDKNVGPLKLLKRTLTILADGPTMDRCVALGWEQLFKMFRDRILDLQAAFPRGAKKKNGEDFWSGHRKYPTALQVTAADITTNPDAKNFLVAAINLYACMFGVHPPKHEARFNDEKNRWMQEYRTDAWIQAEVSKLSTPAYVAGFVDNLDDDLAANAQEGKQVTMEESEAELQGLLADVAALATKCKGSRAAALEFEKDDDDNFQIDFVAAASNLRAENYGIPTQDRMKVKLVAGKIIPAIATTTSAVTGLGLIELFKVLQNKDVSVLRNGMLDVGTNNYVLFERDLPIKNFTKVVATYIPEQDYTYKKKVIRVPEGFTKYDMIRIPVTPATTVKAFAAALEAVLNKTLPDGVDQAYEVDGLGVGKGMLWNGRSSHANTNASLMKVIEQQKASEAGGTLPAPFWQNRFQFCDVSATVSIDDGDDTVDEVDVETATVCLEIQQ
The assay can be described thus: Leishmania donovani Ubiquitin Activating Enzyme (LdE1). The class given is functional. To be noted: 30 µM.

Assay [3] concerns the target AMP-activated protein kinase, AMPK (Homo sapiens) (UniProt P54646+O43741+P54619+Q9UGJ0+Q9Y478+Q13131+Q9UGI9). The assay can be described thus: AMP-dependent Kinase enzyme assay. An in vitro enzyme assay that detects ADP turnover that is directly proportional to AMPK activity. This uses naive AMPK that is activated during the assay with MK-8722. The conditions noted are these: 30 µM. The class given is functional.

Assay [4] concerns the target Sialic acid-binding Ig-like lectin 9 (Homo sapiens) (UniProt Q9Y336). Nature of the assay: Hs-Siglec9 ALPHAscreen SOP 20170721. The conditions noted are these: 10 µM. A general note: Bead proximity is the source of the signal in Alpha formats.
In the next assay the test system is Trypanosoma cruzi. The assay can be described thus: Trypanosoma cruzi phosphomannomutase and mannose-1-phosphate guanylyltransferase assay. The class given is functional. The conditions noted are these: 10 µM.
Assay [5] has as its target T2, Arginase-2, mitochondrial (Homo sapiens) (UniProt P78540).
T2 sequence (whole entry): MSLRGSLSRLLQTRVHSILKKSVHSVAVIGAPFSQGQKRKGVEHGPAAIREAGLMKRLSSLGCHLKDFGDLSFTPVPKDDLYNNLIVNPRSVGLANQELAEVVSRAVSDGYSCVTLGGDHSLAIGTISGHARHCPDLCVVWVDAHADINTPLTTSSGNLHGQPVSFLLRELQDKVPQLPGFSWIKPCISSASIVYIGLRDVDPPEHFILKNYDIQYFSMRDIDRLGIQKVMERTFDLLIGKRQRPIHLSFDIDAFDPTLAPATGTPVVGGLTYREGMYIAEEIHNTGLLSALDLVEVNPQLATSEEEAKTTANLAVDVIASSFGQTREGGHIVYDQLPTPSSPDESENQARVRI
The assay can be described thus: in vitro enzyme assay to detect the production of urea directly proportional to the activity of Arginase II. Further: in the data most compounds retested in dose-response had high values. The class given is functional. The conditions noted are these: 33.3 µM.

For assay [6], the target named is T3, Proteasome subunit beta (Trypanosoma cruzi) (UniProt O96673).
T3 sequence (whole entry): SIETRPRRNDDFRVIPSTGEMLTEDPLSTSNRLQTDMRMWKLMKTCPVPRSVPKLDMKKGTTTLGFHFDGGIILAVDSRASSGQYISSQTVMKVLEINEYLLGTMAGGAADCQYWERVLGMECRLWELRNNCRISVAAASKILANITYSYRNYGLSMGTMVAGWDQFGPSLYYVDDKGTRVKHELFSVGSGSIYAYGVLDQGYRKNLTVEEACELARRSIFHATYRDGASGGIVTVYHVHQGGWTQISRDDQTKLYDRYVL
The assay can be described thus: Trypanosoma cruzi proteasome chymotrypsin-like activity (TcProtChymo) assay. Further: in the data most compounds retested in dose-response had high values. The class given is functional. To be noted: 9.37 µM.

Another assay is filed under the species Homo sapiens. Nature of the assay: To identify inhibition of the IFN signalling (Jak-Stat) pathway via expression of an eGFP reporter gene under the control of an IFN-stimulated response element (ISRE) containing MxA promoter. The class given is functional. To be noted: 30 µM. A general note: Reporter assays use an easily measured gene product as a stand-in for the process of interest.

In assay [7] the target is T4, Tyrosyl-tRNA synthetase, putative (Trypanosoma cruzi (strain CL Brener)) (UniProt Q4DSP6).
T4 sequence (whole entry): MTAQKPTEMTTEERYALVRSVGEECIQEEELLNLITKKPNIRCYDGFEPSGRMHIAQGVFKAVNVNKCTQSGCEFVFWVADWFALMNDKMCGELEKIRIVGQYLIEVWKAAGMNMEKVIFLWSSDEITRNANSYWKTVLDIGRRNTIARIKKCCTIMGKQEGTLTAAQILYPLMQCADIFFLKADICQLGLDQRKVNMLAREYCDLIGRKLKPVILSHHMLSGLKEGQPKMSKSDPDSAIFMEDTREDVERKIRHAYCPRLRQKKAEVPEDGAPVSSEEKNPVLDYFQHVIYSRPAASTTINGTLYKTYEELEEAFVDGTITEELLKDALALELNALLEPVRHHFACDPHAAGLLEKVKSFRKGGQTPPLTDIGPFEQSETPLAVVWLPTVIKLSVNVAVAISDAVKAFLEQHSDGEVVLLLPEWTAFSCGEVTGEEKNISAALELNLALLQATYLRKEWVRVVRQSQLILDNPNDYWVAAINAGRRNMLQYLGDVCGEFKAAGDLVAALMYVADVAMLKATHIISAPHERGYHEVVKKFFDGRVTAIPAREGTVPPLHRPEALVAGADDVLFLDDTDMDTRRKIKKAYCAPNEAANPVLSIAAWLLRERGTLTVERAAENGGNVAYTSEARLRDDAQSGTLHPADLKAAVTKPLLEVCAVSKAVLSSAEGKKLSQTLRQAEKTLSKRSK
Nature of the assay: Trypanosoma cruzi tyrosyl tRNA synthetase (TcYRS) _High Tyrosine SOP. Further: in the data most compounds retested in dose-response had high values. The class given is functional. The conditions noted are these: 30 µM.

In assay [8] the target is T4, Tyrosyl-tRNA synthetase, putative (Trypanosoma cruzi (strain CL Brener)). Nature of the assay: Trypanosoma cruzi tyrosyl tRNA synthetase (TcYRS) SOP. Format: functional. The conditions noted are these: 30 µM.
Assay [9] concerns the target Chromo domain-containing protein 1 (Saccharomyces cerevisiae (strain ATCC 204508 / S288c) (Baker's yeast)) (UniProt P32657). Nature of the assay: ScCHD-1 Enzyme Inhibition Assay. Further: in the data most compounds retested in dose-response had high values. Format: functional. To be noted: 30 µM.

For some of these results: Potency and affinity values are given separately.

Chain of Sialic acid-binding Ig-like lectin 9 (Homo sapiens) (Q9Y336 whole entry): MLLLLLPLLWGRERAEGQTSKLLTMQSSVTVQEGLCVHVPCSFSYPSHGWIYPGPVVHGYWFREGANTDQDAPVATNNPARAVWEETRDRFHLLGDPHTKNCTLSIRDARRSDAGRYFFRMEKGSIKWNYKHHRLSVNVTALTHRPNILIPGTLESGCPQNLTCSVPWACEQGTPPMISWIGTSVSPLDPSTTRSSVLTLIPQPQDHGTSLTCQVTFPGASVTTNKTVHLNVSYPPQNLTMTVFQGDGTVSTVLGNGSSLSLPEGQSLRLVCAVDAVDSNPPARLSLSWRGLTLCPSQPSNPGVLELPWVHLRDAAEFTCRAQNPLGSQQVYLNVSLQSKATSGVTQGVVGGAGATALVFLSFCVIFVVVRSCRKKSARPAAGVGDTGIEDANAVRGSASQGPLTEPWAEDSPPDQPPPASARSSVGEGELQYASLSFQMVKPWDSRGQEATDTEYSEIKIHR
Chain of Chromo domain-containing protein 1 (Saccharomyces cerevisiae (strain ATCC 204508 / S288c) (Baker's yeast)) (P32657 whole entry, the tested form may be a part): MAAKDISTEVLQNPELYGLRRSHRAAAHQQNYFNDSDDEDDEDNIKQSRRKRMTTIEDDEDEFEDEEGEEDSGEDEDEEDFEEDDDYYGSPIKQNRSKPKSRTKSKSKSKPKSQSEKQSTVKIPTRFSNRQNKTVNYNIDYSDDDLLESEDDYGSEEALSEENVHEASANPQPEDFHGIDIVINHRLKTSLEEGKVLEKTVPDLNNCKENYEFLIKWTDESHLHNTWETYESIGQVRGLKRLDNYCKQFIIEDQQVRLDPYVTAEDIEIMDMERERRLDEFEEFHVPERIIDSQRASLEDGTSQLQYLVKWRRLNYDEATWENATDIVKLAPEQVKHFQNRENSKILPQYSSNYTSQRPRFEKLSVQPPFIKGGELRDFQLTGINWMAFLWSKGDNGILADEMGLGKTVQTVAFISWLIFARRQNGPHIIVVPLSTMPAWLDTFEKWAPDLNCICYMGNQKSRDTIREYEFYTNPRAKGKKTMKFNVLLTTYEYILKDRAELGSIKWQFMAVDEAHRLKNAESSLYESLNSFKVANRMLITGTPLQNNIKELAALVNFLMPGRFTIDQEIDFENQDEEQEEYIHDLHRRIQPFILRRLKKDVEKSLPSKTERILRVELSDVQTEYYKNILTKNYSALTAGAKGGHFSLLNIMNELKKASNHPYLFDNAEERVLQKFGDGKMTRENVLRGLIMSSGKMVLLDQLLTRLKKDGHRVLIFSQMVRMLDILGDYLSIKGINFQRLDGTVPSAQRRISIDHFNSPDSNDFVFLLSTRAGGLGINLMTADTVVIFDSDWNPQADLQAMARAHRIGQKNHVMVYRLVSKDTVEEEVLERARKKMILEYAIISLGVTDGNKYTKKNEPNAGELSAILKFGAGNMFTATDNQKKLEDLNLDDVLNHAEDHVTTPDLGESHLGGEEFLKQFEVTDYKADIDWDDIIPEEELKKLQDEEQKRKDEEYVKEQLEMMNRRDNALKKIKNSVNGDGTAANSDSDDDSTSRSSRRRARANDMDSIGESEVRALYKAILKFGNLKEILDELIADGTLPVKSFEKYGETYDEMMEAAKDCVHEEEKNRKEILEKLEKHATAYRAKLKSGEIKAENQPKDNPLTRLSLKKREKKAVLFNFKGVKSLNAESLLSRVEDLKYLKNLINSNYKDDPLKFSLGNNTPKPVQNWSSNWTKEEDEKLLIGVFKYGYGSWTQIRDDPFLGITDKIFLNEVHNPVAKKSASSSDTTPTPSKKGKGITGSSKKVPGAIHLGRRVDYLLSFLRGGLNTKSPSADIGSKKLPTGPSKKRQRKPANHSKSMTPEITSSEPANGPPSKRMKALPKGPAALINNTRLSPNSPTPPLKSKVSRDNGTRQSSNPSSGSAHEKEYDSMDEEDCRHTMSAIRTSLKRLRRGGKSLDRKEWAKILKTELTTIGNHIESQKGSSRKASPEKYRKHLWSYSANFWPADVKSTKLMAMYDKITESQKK
Chain of Protein translocase subunit SecA (Escherichia coli (strain K12)) (P10408 whole entry): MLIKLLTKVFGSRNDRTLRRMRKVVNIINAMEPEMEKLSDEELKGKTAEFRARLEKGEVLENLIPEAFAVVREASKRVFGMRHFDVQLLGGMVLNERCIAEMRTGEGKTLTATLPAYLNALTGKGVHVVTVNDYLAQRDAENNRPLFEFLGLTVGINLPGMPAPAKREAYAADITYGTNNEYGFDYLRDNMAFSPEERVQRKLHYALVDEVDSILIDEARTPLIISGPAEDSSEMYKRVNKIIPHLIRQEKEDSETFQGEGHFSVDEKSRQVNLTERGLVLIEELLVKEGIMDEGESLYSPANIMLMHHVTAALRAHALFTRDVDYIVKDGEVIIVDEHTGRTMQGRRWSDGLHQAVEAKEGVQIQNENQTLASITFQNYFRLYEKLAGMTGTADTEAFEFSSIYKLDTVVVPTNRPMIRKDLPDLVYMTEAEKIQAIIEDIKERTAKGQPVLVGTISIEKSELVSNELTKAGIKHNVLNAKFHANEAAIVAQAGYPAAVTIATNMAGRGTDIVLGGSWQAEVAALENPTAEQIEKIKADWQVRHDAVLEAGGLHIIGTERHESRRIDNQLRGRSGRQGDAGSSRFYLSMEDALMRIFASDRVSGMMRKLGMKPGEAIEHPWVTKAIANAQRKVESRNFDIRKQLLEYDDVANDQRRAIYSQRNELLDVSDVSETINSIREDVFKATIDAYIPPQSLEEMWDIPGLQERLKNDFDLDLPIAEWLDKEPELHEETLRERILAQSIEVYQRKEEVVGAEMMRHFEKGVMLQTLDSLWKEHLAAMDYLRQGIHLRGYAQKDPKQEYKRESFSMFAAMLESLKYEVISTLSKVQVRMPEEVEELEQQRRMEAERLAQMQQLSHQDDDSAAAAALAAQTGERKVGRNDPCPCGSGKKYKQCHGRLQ

Take `CCc1nc(CN2CCN(C(=O)CCc3ccccc3)CC2)cs1`: the Percent Effect in assay [1] was -6.36%; in assay [2], 19%; in assay [3] it was -2.93%; in assay [4] it was 5.39%; with Trypanosoma cruzi, -1.95%; in [5], 2.8%. Moreover, the Percent Effect is 16.5% in assay [6]; 3.67% in the assay listed under Homo sapiens; -1.04% in [7]; 17.7% in [8]; -23.8% in [9].

With `Cc1oc(-c2ccco2)nc1CC(=O)N1CCC(C(O)C(F)(F)F)CC1` (stereo not drawn), the Percent Effect in assay [1] is -2.39%; in [2], 0%; in [3], -2.68%; in [4], 2.74%; with Trypanosoma cruzi it was 6.76%; in assay [5], -4.42%. Moreover, the Percent Effect in assay [6] was -5.58%; in the assay listed under Homo sapiens it was -30%; in assay [7] it was -0.952%; in assay [8] it was 9.41%; in assay [9] it was -13.1%.

As for `c1ccc(OCCCN2CCN(c3ccc4nncn4n3)CC2)cc1`, the Percent Effect in assay [1] was -7.97%; in assay [2], -18.2%; in assay [3], -5.57%; in assay [4], 15.6%; with Trypanosoma cruzi it was 8.61%; in [5], -5.69%. Further, the Percent Effect was 17.6% in assay [6]; 47.8% in the assay listed under Homo sapiens; 18.4% in [7]; 24.4% in assay [8]; -1.5% in [9].

Take `CC(=O)Nc1c(C)cnn1Cc1cc(F)ccc1F`: the Percent Effect was -3.16% in assay [1]; 0% in [2]; 0.653% in assay [3]; 2.06% in assay [4]; -3.99% in the assay on Trypanosoma cruzi; 1.56% in [5]. Moreover, the Percent Effect in [6] is 2.09%; in the assay filed under Homo sapiens, 12.2%; in [7] it was 2.73%; in assay [8], 6.17%; in assay [9] it was -0.196%.

`O=C(NCc1cn2c(n1)CN(CC1CCOCC1)CC2)C1CCC1`: the Percent Effect in assay [1] was -8.08%; in [2] it was -2.7%; in assay [3], 4.27%; in assay [4], 1.46%; in the assay on Trypanosoma cruzi it was -2.73%; in assay [5] it was -1.25%. Further, the Percent Effect in assay [6] was 12.9%; in the assay filed under Homo sapiens, 5.25%; in [7], 2.97%; in assay [8], 1.22%; in assay [9], -0.655%.

As for `CCC(=O)N1CCC2(CC1)COc1ccccc1S(=O)(=O)N(C)C2`, the Percent Effect in [1] is -4.24%; in assay [2] it was 16.2%; in assay [3] it was -6.69%; in assay [4] it was 20.9%; in the assay with Trypanosoma cruzi, 1.27%; in assay [5], 2.23%. The Percent Effect in [6] was 9.7%; in the assay listed under Homo sapiens it was 7.17%; in assay [7], 7.53%; in [8], 18.5%; in assay [9], -11.2%.

As to `O=C(NCCCc1ccncc1)C1CCCN(Cc2ccco2)C1` (stereo not drawn), the Percent Effect was -4.69% in [1]; 5.33% in assay [2]; 3.79% in [3]; -5.72% in assay [4]; -10.8% in the assay on Trypanosoma cruzi; 1.04% in [5]. For the same compound, the Percent Effect was 17.6% in assay [6]; 29.8% in the assay listed under Homo sapiens; -1.64% in assay [7]; 6.17% in [8]; -7.2% in assay [9].

On to `Cc1ccc(C(=O)NS(=O)(=O)c2cccc3cnccc23)c(=O)[nH]1`, for which the Percent Effect in [1] was -5.08%; in assay [2], 13.5%; in [3] it was -0.0909%; in assay [4], 7.48%; in the assay with Trypanosoma cruzi it was 0.65%; in [5], 1.66%. Further, the Percent Effect in assay [6] was 6.64%; in the assay listed under Homo sapiens, 13%; in [7], 6.93%; in [8], 15.8%; in [9], 2.35%.
